# ChEMBL document CHEMBL2218924, “A broad activity screen in support of a chemogenomic map for kinase signalling research and drug discovery” (Biochem J, 2013)
# Tests used:
# [1] = target: Ribosomal protein S6 kinase alpha-1 (Homo sapiens) (UniProt Q15418); details: at 1 µM
# [2] = target: Ribosomal protein S6 kinase alpha-1 (Homo sapiens) (UniProt Q15418); details: at 10 µM
# [3] = target: Ribosomal protein S6 kinase alpha-3 (Homo sapiens) (UniProt P51812); details: at 1 µM
# [4] = target: Ribosomal protein S6 kinase alpha-3 (Homo sapiens) (UniProt P51812); details: at 10 µM
# [5] = target: Ribosomal protein S6 kinase alpha-2 (Homo sapiens) (UniProt Q15349); details: at 1 µM
# Ribosomal protein S6 kinase alpha-2 (Homo sapiens), sequence (Q15349 whole entry): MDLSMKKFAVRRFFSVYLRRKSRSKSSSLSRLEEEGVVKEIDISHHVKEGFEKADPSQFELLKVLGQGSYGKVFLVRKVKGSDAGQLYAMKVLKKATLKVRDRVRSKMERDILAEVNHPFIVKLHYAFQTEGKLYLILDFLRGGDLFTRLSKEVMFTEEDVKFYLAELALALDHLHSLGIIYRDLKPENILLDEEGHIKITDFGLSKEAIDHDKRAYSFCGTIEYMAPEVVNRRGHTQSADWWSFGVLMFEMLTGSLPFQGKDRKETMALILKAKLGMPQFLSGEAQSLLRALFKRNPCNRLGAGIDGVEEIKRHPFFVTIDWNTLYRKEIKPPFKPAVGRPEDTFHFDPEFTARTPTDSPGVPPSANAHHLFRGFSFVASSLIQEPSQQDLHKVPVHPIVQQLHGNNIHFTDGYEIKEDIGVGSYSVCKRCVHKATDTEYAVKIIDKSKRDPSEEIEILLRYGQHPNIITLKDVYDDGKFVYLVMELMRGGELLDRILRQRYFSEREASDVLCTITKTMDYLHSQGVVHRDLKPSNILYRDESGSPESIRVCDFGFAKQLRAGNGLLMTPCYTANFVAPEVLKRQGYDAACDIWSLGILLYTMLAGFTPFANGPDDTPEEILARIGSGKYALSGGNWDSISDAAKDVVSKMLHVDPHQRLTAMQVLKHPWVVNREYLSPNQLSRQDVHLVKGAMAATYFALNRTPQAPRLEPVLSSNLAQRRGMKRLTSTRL
# [6] = target: Ribosomal protein S6 kinase alpha-2 (Homo sapiens) (UniProt Q15349); details: at 10 µM
# [7] = target: Ribosomal protein S6 kinase alpha-6 (Homo sapiens) (UniProt Q9UK32); details: at 1 µM
# Ribosomal protein S6 kinase alpha-6 (Homo sapiens), sequence (Q9UK32 whole entry): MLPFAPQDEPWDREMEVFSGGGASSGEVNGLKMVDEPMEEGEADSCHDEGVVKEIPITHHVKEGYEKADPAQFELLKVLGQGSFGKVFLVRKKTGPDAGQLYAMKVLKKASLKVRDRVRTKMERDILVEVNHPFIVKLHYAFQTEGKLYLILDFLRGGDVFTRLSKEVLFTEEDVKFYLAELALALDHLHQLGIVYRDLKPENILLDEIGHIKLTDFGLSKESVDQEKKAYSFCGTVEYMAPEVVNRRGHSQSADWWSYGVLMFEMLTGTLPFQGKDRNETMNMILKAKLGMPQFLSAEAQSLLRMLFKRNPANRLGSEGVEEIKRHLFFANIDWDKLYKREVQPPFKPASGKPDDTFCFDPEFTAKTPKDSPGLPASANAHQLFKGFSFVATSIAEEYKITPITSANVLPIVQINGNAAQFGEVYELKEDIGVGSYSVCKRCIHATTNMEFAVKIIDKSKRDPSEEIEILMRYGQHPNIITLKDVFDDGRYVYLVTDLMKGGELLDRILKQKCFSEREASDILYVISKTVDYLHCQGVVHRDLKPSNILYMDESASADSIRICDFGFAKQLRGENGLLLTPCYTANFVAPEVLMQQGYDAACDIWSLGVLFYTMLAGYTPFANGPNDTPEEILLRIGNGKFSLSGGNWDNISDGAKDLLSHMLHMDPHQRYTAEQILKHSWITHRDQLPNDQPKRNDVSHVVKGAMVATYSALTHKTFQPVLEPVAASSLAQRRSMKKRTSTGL
# [8] = target: Ribosomal protein S6 kinase alpha-6 (Homo sapiens) (UniProt Q9UK32); details: at 10 µM
# [9] = target: Mitogen-activated protein kinase 14 (Homo sapiens) (UniProt Q16539); details: at 1 µM
# Mitogen-activated protein kinase 14 (Homo sapiens), sequence (Q16539 whole entry): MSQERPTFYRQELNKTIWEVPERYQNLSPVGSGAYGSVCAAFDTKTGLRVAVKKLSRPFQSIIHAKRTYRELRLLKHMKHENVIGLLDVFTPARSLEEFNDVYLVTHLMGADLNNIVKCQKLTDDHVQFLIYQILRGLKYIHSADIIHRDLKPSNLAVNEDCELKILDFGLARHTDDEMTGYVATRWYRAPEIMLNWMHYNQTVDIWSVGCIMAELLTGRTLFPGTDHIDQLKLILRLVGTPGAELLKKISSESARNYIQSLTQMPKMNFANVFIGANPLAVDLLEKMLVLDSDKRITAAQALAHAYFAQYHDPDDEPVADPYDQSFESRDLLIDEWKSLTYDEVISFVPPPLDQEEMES
# [10] = target: Mitogen-activated protein kinase 14 (Homo sapiens) (UniProt Q16539); details: at 10 µM
# Ribosomal protein S6 kinase alpha-3 (Homo sapiens), sequence (P51812 whole entry): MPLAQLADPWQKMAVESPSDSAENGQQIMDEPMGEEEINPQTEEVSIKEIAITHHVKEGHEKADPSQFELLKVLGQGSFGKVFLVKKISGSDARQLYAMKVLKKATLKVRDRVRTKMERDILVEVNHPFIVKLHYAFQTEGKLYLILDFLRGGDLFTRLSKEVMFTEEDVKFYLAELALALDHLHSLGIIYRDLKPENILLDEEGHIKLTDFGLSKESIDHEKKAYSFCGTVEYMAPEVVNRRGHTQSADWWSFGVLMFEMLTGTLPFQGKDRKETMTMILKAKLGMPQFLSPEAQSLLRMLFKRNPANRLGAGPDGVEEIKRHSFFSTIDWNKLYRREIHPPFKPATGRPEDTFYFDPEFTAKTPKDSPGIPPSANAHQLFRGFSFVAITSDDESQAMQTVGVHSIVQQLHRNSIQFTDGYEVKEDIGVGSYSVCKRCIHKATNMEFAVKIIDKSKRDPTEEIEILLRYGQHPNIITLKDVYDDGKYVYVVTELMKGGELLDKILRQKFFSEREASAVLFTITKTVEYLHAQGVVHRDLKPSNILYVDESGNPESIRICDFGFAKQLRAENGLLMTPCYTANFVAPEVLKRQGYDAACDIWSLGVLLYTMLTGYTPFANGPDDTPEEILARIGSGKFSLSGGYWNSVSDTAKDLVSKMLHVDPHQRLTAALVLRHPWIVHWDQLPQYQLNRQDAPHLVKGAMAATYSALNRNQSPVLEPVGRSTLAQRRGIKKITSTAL
# Ribosomal protein S6 kinase alpha-1 (Homo sapiens), sequence (Q15418 whole entry): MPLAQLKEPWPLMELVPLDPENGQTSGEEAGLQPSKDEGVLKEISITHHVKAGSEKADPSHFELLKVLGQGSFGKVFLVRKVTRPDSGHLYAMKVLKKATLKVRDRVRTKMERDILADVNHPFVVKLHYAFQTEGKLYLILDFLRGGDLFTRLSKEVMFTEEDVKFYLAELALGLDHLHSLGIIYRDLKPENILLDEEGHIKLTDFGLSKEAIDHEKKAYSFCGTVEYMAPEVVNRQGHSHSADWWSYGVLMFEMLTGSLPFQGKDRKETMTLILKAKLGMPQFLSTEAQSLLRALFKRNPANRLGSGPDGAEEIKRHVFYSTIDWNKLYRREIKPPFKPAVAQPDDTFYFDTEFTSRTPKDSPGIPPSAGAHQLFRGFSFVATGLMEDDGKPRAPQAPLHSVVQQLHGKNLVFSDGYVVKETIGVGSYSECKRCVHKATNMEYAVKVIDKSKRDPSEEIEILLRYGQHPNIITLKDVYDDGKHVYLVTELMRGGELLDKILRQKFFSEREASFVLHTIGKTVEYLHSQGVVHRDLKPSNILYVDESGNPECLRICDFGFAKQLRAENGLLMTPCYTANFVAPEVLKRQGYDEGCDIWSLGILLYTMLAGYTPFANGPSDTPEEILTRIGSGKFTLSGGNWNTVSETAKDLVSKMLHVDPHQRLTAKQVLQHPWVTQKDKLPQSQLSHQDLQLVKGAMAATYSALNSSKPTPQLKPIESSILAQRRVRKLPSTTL
Structure (SMILES),residual activity [1],residual activity [2],residual activity [3],residual activity [4],residual activity [5],residual activity [6],residual activity [7],residual activity [8],residual activity [9],residual activity [10]
Oc1ccc(-c2nc(-c3ccc(F)cc3)c(-c3ccncc3)[nH]2)cc1,117%,83%,55%,45%,105%,68%,88%,92%,,
Nc1ccc2ncnc(NCCc3ccc(Oc4ccccc4)cc3)c2c1,58%,41%,49%,45%,89%,65%,66%,77%,90%,91%
O=c1cc(-c2cccc3c2Sc2ccccc2S3)oc(N2CCOCC2)c1,87%,94%,106%,93%,98%,99%,96%,87%,103%,99%
CCN(CC)CCCCN1c2ccccc2Oc2ccc(Cl)cc21,110%,117%,67%,64%,109%,90%,118%,104%,93%,84%
O=[N+]([O-])c1ccc(-c2nc(-c3ccc(F)cc3)c(-c3ccncc3)[nH]2)cc1,101%,104%,60%,62%,103%,97%,91%,83%,1%,2%
Oc1c2ccccc2c2c3c(cccc13)N=N2,86%,64%,54%,32%,58%,22%,43%,52%,96%,85%
CO[C@@H]1[C@H](N(C)C(=O)c2ccccc2)C[C@H]2O[C@]1(C)n1c3ccccc3c3c4c(c5c6ccccc6n2c5c31)C(=O)NC4,0%,1%,1%,0%,1%,0%,0%,3%,71%,78%
O=c1c2ccccc2[nH]c(=S)n1CCN1CCC(=C(c2ccc(F)cc2)c2ccc(F)cc2)CC1,113%,61%,79%,50%,119%,100%,114%,91%,97%,104%
COc1ccc(C(=O)Nc2sc3c(c2C(N)=O)CCCC3)cc1OC,99%,103%,111%,93%,94%,97%,118%,99%,93%,100%
O=C1Nc2ccc(Br)cc2/C1=C\c1cc2c([nH]1)CCCC2,84%,81%,45%,37%,79%,76%,79%,113%,,
CCOc1cc2ncnc(Nc3cccc(Br)c3)c2cc1OCC,100%,72%,102%,40%,90%,48%,92%,46%,57%,13%
O=C1NC(=O)c2c1c1c3ccccc3[nH]c1c1[nH]c3cc(Br)ccc3c21,63%,49%,49%,43%,44%,32%,83%,82%,93%,85%
Nc1cccc(-c2cc3c(Oc4cccc(O)c4)ncnc3[nH]2)c1,97%,68%,68%,32%,76%,27%,56%,41%,54%,11%
CC(C)n1cnc2/c(=N/c3cccc(Cl)c3)nc(NCCO)[nH]c21,50%,22%,15%,6%,6%,2%,34%,21%,84%,74%
O=C1c2ccccc2-[n+]2ccc3c([nH]c4ccccc43)c21,97%,116%,55%,50%,101%,90%,95%,102%,87%,85%
O=C1Nc2cc(Br)ccc2/C1=C1/Nc2ccccc2/C1=N\O,72%,73%,24%,6%,17%,28%,38%,24%,85%,83%
Cc1cc2ncc(-c3ccccc3)nc2cc1C,95%,86%,50%,40%,110%,101%,97%,100%,85%,82%
